From PubChem
The list is not random: actives were taken first. Their share in the collection is about 0.65%.
Y pestis TopoI – Yersinia pestis topoisomerase I inhibitors, primary screen, biochemical, cleavage product accumulation, plate reader, single point | DNA topoisomerase I (Yersinia pestis CO92) | Y. pestis Topo-I cleavage product accumulation | activity, % at 10 µM | 360,000 tested, 0.064% active; in the data active = activity above about 50%, passing the limit was not always enough
PrP 5UTR inh – inhibition of PrP 5' UTR reporter expression. cell-based PrP 5' UTR mRNA reporter, plate reader. inhibition, % (concentration not given with the values). 340,000 tested, 0.35% active. AID 488862, 2010; in the data active = inhibition above about 52%; note: 0 = median of the neutral control wells
BH1578 lux ind – inducers of Vibrio cholerae quorum light production without autoinducers, primary screen, BH1578 luxS cqsA deficient, single point; V. cholerae BH1578 lux reporter, luminescence, 6 h; activation, % at 18.7 µM; 350,000 tested, 0.16% active; AID 588436, 2011; in the data active = activation mostly above about 9.7%, no sharp cut-off
TcdB GH inh – TcdB glycohydrolase inhibitors, primary screen, biochemical, single point, plate reader; AID 652162, 2013; 350,000 tested, 0.24% active; inhibition, % at 9.99 µM; TcdB glycohydrolase enzymatic assay; in the data active = inhibition above about 10%
UGM FP inh – M. tuberculosis UGM enzyme inhibitors, primary screen, biochemical, fluorescence polarization, single point; 320,000 tested, 0.06% active; purified UGM, fluorescence polarization probe displacement; inhibition, % at 10 µM; UDP-galactopyranose mutase (Mycobacterium tuberculosis (strain ATCC 25618 / H37Rv)), …; in the data active = inhibition above about 10%, passing the limit was not always enough
PrP 5UTR single – prion 5' UTR mRNA inhibition, cherry-pick retest; shares compounds with PrP 5UTR inh; cell-based prion protein 5' UTR reporter, plate reader; inhibition, % at 2.5 µM; 1,100 tested, 48% active; in the data active = inhibition above about 54%
* marks the source's active call; other numbers are inactive results; i = inactive; nt = no result given.

SMILES	Y pestis TopoI	PrP 5UTR inh	BH1578 lux ind	TcdB GH inh	UGM FP inh	PrP 5UTR single
COc1cccc(C#Cc2ccc([C@H]3[C@H]4CN(C(=O)C5CC5)CC(=O)N4[C@H]3CO)cc2)c1	nt	nt	nt	0.4	nt	nt
O=C(NC1CCCCC1)c1csnn1	2.3	84.5*	1.0	1.4	nt	-0.6
COC(=O)Cc1[nH]n(-c2ccccc2)c(=O)c1C(C)=Nc1ccccc1	-5.1	-29.8	-0.3	-0.3	5.6	nt
Cc1ccc(C(=O)C[n+]2ccccc2)cc1	5.5	63.9*	-7.7	1.3	-3.6	-6.7
CO[C@@H]1CN(C)C(=O)c2cc(NC(C)=O)ccc2OC[C@@H](C)N(CC2CC2)C[C@H]1C	nt	nt	nt	-0.5	nt	nt
Cc1cccc(NC(=S)N/N=C/C(C)c2ccccc2)c1C (stereo not given)	-5.7	58.6*	-0.4	0.2	-2.9	-21.7
O=C1OCCN1C(=O)[C@H]1[C@H](c2ccccc2)C(c2ccc(F)cc2)=NN1c1ccc(Br)cc1	-14.2	66.8*	-1.5	-0.8	nt	-10.4
CN(C)S(=O)(=O)c1ccc(C(=O)NCc2ccccc2)cc1	2.1	-11.5	i	nt	-0.2	nt
Cc1nn(-c2ccccc2Cl)c(Cl)c1/C=N/Nc1cccc(C(=O)O)c1	0.6	77.3*	-0.3	nt	-1.4	63.8*
CC(C)c1ccc(/C=N/Nc2ccc(C(=O)O)cc2)cc1	-8.4	63.4*	1.6	-0.7	3.8	39.5
Cc1ccc(Nc2nc(-c3c(C)nc4ncccn34)cs2)cc1	27.5	66.8*	-0.2	nt	3.1	88.7*
Nc1nc(-c2ccc(NC(=O)c3ccco3)cc2)cs1	-2.9	66.5*	0.4	-4.0	-0.1	16.5
O=C(N/N=C/c1ccncc1)c1cccc(N/N=C/c2ccncc2)c1	-7.4	71.6*	-0.2	-2.8	-2.2	-1.8
C[C@H](NC(=O)C[C@@H]1CC[C@@H]2[C@H](COC[C@@H](O)CN2C(=O)Nc2cccc(F)c2)O1)c1ccccc1	nt	nt	nt	-1.0	nt	nt
CC(=O)OC(C)(C)/C=C/C(=O)[C@](C)(O)C1[C@H](O)C[C@@]2(C)C3CC=C4C(C[C@H](O)C(=O)C4(C)C)[C@]3(C)C(=O)C[C@]12C (stereo not given in full)	6.1	83.6*	-0.4	nt	0.9	89.9*
C[C@@H]1CN([C@@H](C)CO)C(=O)c2cc(NC(=O)c3ccncc3)ccc2O[C@@H](C)CCCCO[C@@H]1CN(C)C	nt	nt	nt	-0.2	nt	nt
O=C(NCc1ccco1)C(C(=O)c1ccc(F)cc1)n1ccccc1=O (stereo not given)	-5.8	-6.3	0.4	2.9	-4.6	nt
Cc1ccc(Nc2nc(-c3c(C)nc4ccccn34)cs2)cc1	-8.5	59.4*	-0.3	nt	nt	82.5*
Cc1ccc(S(=O)(=O)Nc2ccc3c(c2)C(=O)N([C@H](C)CO)C[C@@H](C)[C@H](CN(C)C(=O)Nc2ccc(F)cc2)OCCCC[C@H](C)O3)cc1	nt	nt	nt	1.0	nt	nt
CCOC(=O)C(C)Oc1cccc2c(=O)n(CC(=O)Nc3ccc(OC)cc3)ccc12 (stereo not given)	20.1	nt	-0.4	0.0	nt	nt
CCOc1ccc(/C=C2\SC(=S)N(CCC(=O)O)C2=O)cc1	16.9	68.4*	2.1	1.2	1.2	71.2*
NC(=O)c1cn(C2OC(CO)C(O)C2O)c2ncnc(N)c12 (stereo not given)	-0.8	88.4*	-5.6	1.3	-0.9	96.6*
O=C(C[C@H]1C=C[C@H](NS(=O)(=O)c2ccc(F)cc2)[C@H](CO)O1)N1CCC(Cc2ccccc2)CC1	nt	nt	nt	-0.9	nt	nt
CCOc1ccccc1N(CC(=O)Nc1cccnc1)S(=O)(=O)c1ccc(C)cc1	19.7	54.5*	-0.4	0.9	0.1	-17.2
Cc1ccc(/C=N/Nc2ccc(C(=O)O)cc2)s1	3.0	63.3*	2.2	-2.3	2.0	53.5*
SMILES	Y pestis TopoI	PrP 5UTR inh	BH1578 lux ind	TcdB GH inh	UGM FP inh	PrP 5UTR single
COc1cccc(S(=O)(=O)N2C[C@H](O)COC[C@H]3O[C@@H](CC(=O)N4CCOCC4)CC[C@@H]32)c1	nt	nt	nt	-0.8	nt	nt
C[C@H]1CN([C@@H](C)CO)C(=O)c2ccccc2-c2ccccc2CO[C@@H]1CN(C)Cc1cccnc1	nt	nt	nt	-1.7	nt	nt
C(=N\c1nc2ccccc2n1CCN1CCCCC1)/c1ccc2c(c1)OCO2	6.7	-5.8	3.9	nt	1.7	nt
CC(C)(O)/C=C/C(=O)C(C)(O)C1C(O)CC2(C)C3CC=C4C(C=C(O)C(=O)C4(C)C)C3(C)C(=O)CC12C (stereo not given)	-6.4	70.0*	i	1.2	nt	90.4*
Cn1c(O)c(C=NC2CCCCC2)c(=O)[nH]c1=S	2.2	53.1*	-0.2	-4.0	-1.3	-21.1
NC(=O)c1c(Br)n(C2OC(CO)C(O)C2O)c2ncnc(N)c12 (stereo not given)	2.7	16.4	5.6	0.9	nt	nt
CCCC1=Nc2cc(C(=O)NCCCOCC)ccc2Sc2ccccc21	31.6	57.6*	i	nt	2.6	84.4*
CCCC(=O)N1CC2(CCN(Cc3nccs3)CC2)c2c([nH]c3cc(OC)ccc23)[C@@H]1CO	nt	nt	nt	0.9	nt	nt
Cc1ccc(-c2cc(C(=O)N/N=C/c3c(C)nn(-c4ccccc4)c3C)[nH]n2)cc1	-7.6	70.2*	0.9	nt	nt	88.4*
Cc1cccc(CSC(=N)N)c1	-0.6	52.5*	-0.4	-1.0	4.0	3.2
N#CC1=C(N)Oc2c(ccc3ccccc23)C1c1ccsc1 (stereo not given)	5.6	77.1*	-1.7	nt	0.0	87.6*
CCC1=Nc2cc(C(=O)NCCCOC)ccc2Sc2ccccc21	-6.6	77.0*	-1.7	nt	-0.8	36.2
C[C@@H]1CN([C@H](C)CO)C(=O)c2cc(NS(C)(=O)=O)ccc2O[C@@H](C)CCCCO[C@@H]1CN(C)C(=O)c1ccncc1	nt	nt	nt	1.2	nt	nt
O=C(N[C@H]1CC[C@H](CCn2cc(-c3ccccn3)nn2)O[C@@H]1CO)c1cccnc1	nt	nt	nt	-1.0	nt	nt
CCOC(=O)c1cnc2ccc(Br)cc2c1NCCO	0.4	-18.3	i	2.7	-1.6	nt
CC(C(=O)Nc1ccc(F)c(F)c1F)N(C)CC(=O)Nc1ccccc1Br (stereo not given)	5.8	-19.1	-0.3	0.6	-0.7	nt
COc1ccccc1-c1ccc([C@@H]2[C@H](CO)N(C(=O)C3CC3)C23CN(C(C)=O)C3)cc1	nt	nt	nt	-0.3	nt	nt
O=C(O)CCC1(CCC(=O)O)c2ccccc2-c2ccccc21	-13.2	-50.9	i	0.6	0.2	nt
Cc1cc(-c2ccccc2)nc2oc(C(=O)NN)c(N)c12	-3.0	72.3*	-0.2	-0.7	1.1	1.2
Cc1ccccc1NC(=S)N/N=C/C(C)c1ccccc1 (stereo not given)	5.9	-7.2	-0.3	3.3	-0.1	nt
C[C@@H](NC(=O)C[C@@H]1CC[C@H](NC(=O)C2CC2)[C@H](CO)O1)c1ccccc1	nt	nt	nt	0.1	nt	nt
CCCN1C=CC(=C2C(=O)c3ccccc3C2=O)C=C1	12.4	92.7*	i	nt	-0.8	96.3*
COc1cc(SC)ccc1C(=O)Nc1ccc(Br)cn1	4.2	68.2*	i	0.9	1.4	67.0*
Cc1cc(NC(=O)CSc2nc(-c3ccco3)cc(C(F)(F)F)n2)no1	-0.8	66.9*	0.3	nt	1.0	89.8*
